Consider 18 compounds from PubChem BioAssay (EPA / NIEHS).

What all share (conditions): mRNA level, 48 h; actives raise or lower the signal
Read-out in assay [1]: Insulin Like Growth Factor 1 (IGF1), IGF1 (gene 3479)
Nature of the assay: LTEA_HepaRG_IGF1: Life Technologies and Expression Analysis (LTEA) Assay for Insulin Like Growth Factor 1 (IGF1) using HepaRG (AID 2283506). The essentials:
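Endpoint: IGF1 mRNA change by qRT-PCR, housekeeping-normalized, fitted bidirectionally relative to 0.5% DMSO vehicle. Human HepaRG cells were treated 48 h in serum-free induction medium, eight half-log concentrations topping at 100 uM.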

Read-out in assay [2]: Intercellular Adhesion Molecule 1 (ICAM1), ICAM1 (gene 3383)
Nature of the assay: LTEA_HepaRG_ICAM1: Life Technologies and Expression Analysis (LTEA) Assay for Intercellular Adhesion Molecule 1 (ICAM1) using HepaRG (AID 2283507). An outline of the steps:
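ICAM1 transcript levels measured by qRT-PCR, normalized to three housekeeping genes (ACTB, GAPDH, POLR2A), after 48 h chemical exposure of HepaRG cells. Duplicate eight-point half-log series from 100 uM in 0.5% DMSO; gain or loss fitted against vehicle.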

Read-out in assay [3]: Insulin-like growth factor-binding protein 1 (IGFBP1), IGFBP1 (gene 3484)
Nature of the assay: LTEA_HepaRG_IGFBP1: Life Technologies and Expression Analysis (LTEA) Assay for Insulin-like growth factor-binding protein 1 (IGFBP1) using HepaRG (AID 2283508). An outline of the steps:
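Read-out is qRT-PCR transcript level normalized to three housekeeping genes, fitted in both directions against 0.5% DMSO. Differentiated HepaRG cells received eight half-log concentrations (top 100 uM) in duplicate for 48 h in serum-free induction medium.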

Read-out in assay [4]: Interleukin 6 (IL6), IL6 (gene 3569)
Put plainly: LTEA_HepaRG_IL6: Life Technologies and Expression Analysis (LTEA) Assay for Interleukin 6 (IL6) using HepaRG (AID 2283509). The essentials: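 Transcript levels, normalized to three housekeeping genes, were quantified by qRT-PCR after 48 h chemical treatment of HepaRG cells. Eight-point half-log series from 100 uM in 0.5% DMSO, duplicates. Fitted both directions against DMSO baseline.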

Read-out in assay [5]: Interleukin 6 Receptor (IL6R), IL6R (gene 3570)
Nature of the assay: LTEA_HepaRG_IL6R: Life Technologies and Expression Analysis (LTEA) Assay for Interleukin 6 Receptor (IL6R) using HepaRG (AID 2283510).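 As to AC50: differentiated human HepaRG liver cells in serum-free induction medium.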 An outline of the steps:
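In this HepaRG screen, test chemicals act on cells for 48 h at up to 100 uM (eight half-log points, duplicate wells). IL6R expression is quantified by qRT-PCR after normalization to ACTB, GAPDH and POLR2A, with DMSO as baseline.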

Read-out in assay [6]: Potassium channel subfamily K member 1 (KCNK1), KCNK1 (gene 3775)
Put plainly: LTEA_HepaRG_KCNK1: Life Technologies and Expression Analysis (LTEA) Assay for Potassium channel subfamily K member 1 (KCNK1) using HepaRG (AID 2283511). The essentials: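 KCNK1 transcript measured by TaqMan qRT-PCR against three housekeeping genes, after HepaRG cells were treated 48 h with eight half-log concentrations (top 100 uM, 0.5% DMSO). Curves fitted bidirectionally relative to vehicle.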

Read-out in assay [7]: Keratin 19 (KRT19), KRT19 (gene 3880)
Put plainly: LTEA_HepaRG_KRT19: Life Technologies and Expression Analysis (LTEA) Assay for Keratin 19 (KRT19) using HepaRG (AID 2283512). The essentials:
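KRT19 transcript measured by TaqMan qRT-PCR, referenced to three housekeeping genes, after HepaRG cells received test chemicals for 48 h. Eight half-log concentrations, top 100 uM, 0.5% DMSO vehicle; increases and decreases both fitted.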

Read-out in assay [8]: JUN Transcription Factor, JUN (gene 3725)
Put plainly: LTEA_HepaRG_JUN: Life Technologies and Expression Analysis (LTEA) Assay for JUN Transcription Factor using HepaRG (AID 2283513). The essentials:
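Gene-expression endpoint: JUN mRNA (qRT-PCR, normalized to three reference genes) in HepaRG cultures treated 48 h with chemicals, duplicate wells, 100 uM maximum with half-log dilutions; bidirectional fitting relative to 0.5% DMSO.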

Read-out in assay [9]: Lipase C (LIPC), LIPC (gene 3990)
Put plainly: LTEA_HepaRG_LIPC: Life Technologies and Expression Analysis (LTEA) Assay for Lipase C (LIPC) using HepaRG (AID 2283514). An outline of the steps:
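LIPC expression was quantified by qRT-PCR against three housekeeping genes (ACTB, GAPDH, POLR2A). Differentiated human HepaRG cells received eight half-log doses (top 100 uM, 0.5% DMSO) in duplicate for 48 h; fitting bidirectional relative to DMSO.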

Read-out in assay [10]: Lipoprotein lipase (LPL), LPL (gene 4023)
Put plainly: LTEA_HepaRG_LPL: Life Technologies and Expression Analysis (LTEA) Assay for Lipoprotein lipase (LPL) using HepaRG (AID 2283515). The essentials: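 LPL transcript levels quantified by TaqMan qRT-PCR against three housekeeping genes after 48 h chemical treatment of HepaRG cells. Eight-point half-log series from 100 uM in 0.5% DMSO, tested in duplicate; bidirectional fitting versus vehicle.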

Active and inactive are the calls of the source. The calls were made as follows: active = hit-call score of the fitted dose curve at least 0.9, where 1 is the maximum; inactive = score below 0.9.

For the compound `COP(=S)(OC)SCn1nnc2ccccc2c1=O`, the call in assay [1], in assay [2], in assay [3], in [4], in assay [5] and in assay [6] was inactive. Further, the compound was classed as inactive in assay [7], in assay [8], in [9] and in assay [10].
For the compound `CC1(C)CCC(=Cc2ccc(Cl)cc2)C1(O)Cn1cncn1` (stereo not given), the AC50 in assay [1] was 25 µM (active). In addition, the compound was classed as inactive in assay [2], in assay [3], in assay [4], in [5], in [6] and in assay [7]. Further, the outcome in [8], in assay [9] and in assay [10] was inactive.
As to `CCOP(=S)(OCC)Oc1nc(Cl)n(C(C)C)n1`, the half-maximal activity concentration (AC50) in assay [1] is 18.9 µM (active); in assay [3] it was 1.57 µM (active); in assay [5] it was 12.2 µM (active); in assay [10], 64.7 µM (active). Besides, the call in assay [2], in assay [4], in assay [6], in [7], in assay [8] and in assay [9] was inactive.
On to `N#Cc1c[nH]cc1-c1cccc2c1OC(F)(F)O2`, for which the outcome in assay [1], in assay [2], in assay [4], in assay [6] and in assay [8] was inactive. The AC50 was 69 µM (active) in assay [3]; 19.6 µM (active) in assay [5]; 23.9 µM (active) in [7]; 46.7 µM (active) in [9]; 7.8 µM (active) in [10].
For `CC1(C)CON(Cc2ccccc2Cl)C1=O`, the AC50 in assay [1] was 25.6 µM (active). Besides, the result in assay [2], in assay [3], in assay [4], in assay [5], in assay [6] and in assay [7] was inactive. For the same compound, the result in assay [8], in assay [9] and in [10] was inactive.
Take `Cc1ccc(N=CN(C)C=Nc2ccc(C)cc2C)c(C)c1`: the compound was called inactive in assay [1], in [2], in [3], in [4], in assay [5] and in assay [6]. In addition, the outcome in assay [7], in [8], in assay [9] and in [10] was inactive.
`CCN(CC)c1nc(C)cc(OP(=S)(OC)OC)n1`: the compound was called inactive in assay [1], in assay [2], in assay [3], in assay [4], in [5] and in assay [6]. Also, the result in assay [7], in [8], in assay [9] and in assay [10] was inactive.
On to `CN/C(=N\[N+](=O)[O-])NCc1cnc(Cl)s1`, for which the result in assay [1], in assay [2], in [3], in assay [4], in assay [5] and in [8] was inactive. Moreover, the compound was called inactive in [9] and in [10]. Further, the AC50 in [6] is 50 µM (active); in [7], 17.8 µM (active).
`CC1(C)C(C=C(Cl)Cl)C1C(=O)OC(C#N)c1cccc(Oc2ccccc2)c1` (stereo not given): the AC50 in assay [1] is 50 µM (active). The outcome in [2], in assay [3], in assay [4], in [5], in assay [6] and in assay [7] was inactive. Moreover, the result in assay [8], in [9] and in assay [10] was inactive.
In the case of `CS(=O)(=O)c1cc(C(F)(F)F)ccc1C(=O)c1cnoc1C1CC1`, the outcome in assay [1], in [2], in assay [3], in assay [4], in assay [5] and in assay [6] was inactive. The compound was classed as inactive in assay [7], in assay [8], in assay [9] and in assay [10].
Take `CNC(=O)Oc1cccc2ccccc12`: the outcome in [1], in assay [2], in assay [3], in assay [4], in assay [5] and in assay [6] was inactive. The result in assay [7], in assay [8], in assay [9] and in assay [10] was inactive.
In the case of `C=CCOC(=O)C(C)(C)OC(=O)c1cc(-n2c(=O)cc(C(F)(F)F)n(C)c2=O)ccc1Cl`, the outcome in assay [1], in assay [2], in assay [3], in assay [4], in assay [5] and in assay [6] was inactive. The compound was classed as inactive in [7], in assay [8], in assay [9] and in [10].
For `CO/N=C(/C1=NOCCO1)c1ccccc1Oc1ncnc(Oc2ccccc2Cl)c1F`, the AC50 in [1] is 10.6 µM (active); in assay [2], 29.4 µM (active); in assay [3], 20.3 µM (active); in assay [4], 28.4 µM (active); in assay [7], 13.3 µM (active); in [9] it was 30.1 µM (active). Besides, the AC50 in assay [10] is 23.2 µM (active). In addition, the outcome in assay [5], in assay [6] and in [8] was inactive.
For `Clc1cccc(C(Cl)(Cl)Cl)n1`, the outcome in assay [1], in assay [2], in assay [3], in assay [4], in [5] and in assay [6] was inactive. The compound was classed as inactive in [7], in assay [8], in assay [9] and in [10].
In the case of `CCCCC(O)(Cn1cncn1)c1ccc(Cl)cc1Cl` (stereo not given), the AC50 was 75.1 µM (active) in [1]; 83.9 µM (active) in [2]; 79.3 µM (active) in assay [3]; 72 µM (active) in [4]; 41.3 µM (active) in assay [6]; 75.2 µM (active) in [9]. Further, in assay [10], the AC50 was 50 µM (active). Further, the compound was classed as inactive in assay [5], in assay [7] and in [8].
On to `CC(C)Oc1cccc(NC(=O)c2ccccc2C(F)(F)F)c1`, for which the AC50 in assay [1] was 80.9 µM (active); in assay [7] it was 34.1 µM (active). For the same compound, the compound was called inactive in assay [2], in assay [3], in assay [4], in assay [5], in assay [6] and in assay [8]. Further, the outcome in assay [9] and in assay [10] was inactive.
Take `CCCCOCN(C(=O)CCl)c1c(CC)cccc1CC`: the AC50 in [1] is 50 µM (active). Also, the compound was called inactive in assay [2], in [3], in assay [4], in [5], in [6] and in assay [7]. The result in [8], in assay [9] and in [10] was inactive.
Turning to `O=P(O)(O)CCCl`, the compound was classed as inactive in [1], in assay [2], in assay [3], in assay [4], in assay [5] and in [6]. Moreover, the result in [7], in assay [8], in assay [9] and in assay [10] was inactive.

For orientation: AC50 means the concentration giving half of the maximal activity seen.
